Assay outcomes from PubChem BioAssay.
Env fusion inh: inhibitors of HIV-1 Env-driven cell-cell fusion, primary screen, HeLa-JRFL effector, CEM21 target cells, luciferase. inhibition, % at 12.3 µM. 1.1% of 360,000 active;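 active means mean replicate inhibition score of at least 50 and every replicate individually at or above 50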;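 further: 0% = plate neutral controls and 100% = maraviroc near 300 nM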
PAX8 reporter: inhibitors of PAX8-driven TPO luciferase reporter, primary screen, RMG-I cells, single concentration. SteadyGlo, 24 h. 1.2% of 360,000 active. inhibition, % at 12.6 µM. AID 652154, 2013;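 active means mean replicate inhibition at least 60% with every replicate also reaching 60%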;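 further: luciferase light reporting Pax8 driven TPO promoter activity; plate controls were median of neutral control wells for no effect and mitoxantrone controls for full effect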
GAA850 FXN act: FXN promoter activators, primary screen, cell-based, luciferase luminescence, HEK293 lucGAA850; HEK293 lucGAA850 FXN promoter luciferase reporter, 24 h; percent of 10 µM SAHA response; activation, % at 6 µM; 0.56% of 360,000 active; AID 540364, 2011;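 active means activation above the average of all compounds screened plus 3 SD, cutoff fixed separately per campaign, cut at about 7.5% in these data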;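 further: 0% = DMSO wells and 100% = 10 µM SAHA wells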
EWS-Fli inh: EWS/Fli-driven NR0B1 reporter inhibitors, primary screen, A673 cells, NR0B1 luciferase, luminescence, MLPCN library. 0.67% of 350,000 active. inhibition, % at 12.6 µM. viability-normalised. AID 651661, 2012;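 active means mean inhibition of at least 50% after viability correction, with every replicate also passing that limit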;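 further: firefly luciferase signal divided by Alamar Blue viability fluorescence both relative to DMSO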
CFTR F508del cor: F508del CFTR correction, initial screen, CFBE line, single point. CFBE cells, YFP halide quenching; stimulated with forskolin plus potentiator P3; % fluorescence drop versus neutral controls. activity (quench increase), % at 7.58 µM. 0.36% of 350,000 active;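 active means mean added fluorescence quench of at least 8% versus neutral control, with both replicates also reaching 8%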;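 further: cells transiently co-express mutant CFTR-F508del with the halide-sensitive YFP; corrector assay measuring rescue of mutant channel to the surface after 24 h compound exposure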
Starred values were filed as active, the others as inactive; . = not tested or not shown; ! = a repeat was not active; [ ] = remark or other dose. An excerpt weighted towards active compounds, which were near 2.5% of everything screened.

SMILES	Env fusion inh	PAX8 reporter	GAA850 FXN act	EWS-Fli inh	CFTR F508del cor
CCC(=O)N(C)C[C@@H]1Oc2ncc(-c3ccc(C)cc3)cc2C(=O)N([C@H](C)CO)C[C@@H]1C	4[16.7 µM]	.	.	-2	-2
Cc1cc(N(C)C)ccc1N=Nc1ccc(N)cc1	-246	-98	-3	-6	0
Cc1ccc(S(=O)(=O)N(C)C[C@@H]2Oc3cc(C#CC4CCCC4)ccc3S(=O)(=O)N([C@H](C)CO)C[C@H]2C)cc1	58*[16.7 µM]	.	.	38	1
CN1c2ccc(C3=CCCCC3)cc2[C@@H]2[C@@H](CCN2C(=O)C2CCC2)[C@H]1CO	.	.	.	5	2
CCCCCCCNC(=O)C1(CC2CC(c3cccc(Br)c3)=NO2)CCN(C(=O)Cc2ccc(F)cc2)CC1 (centres undefined)	.	.	0	.	.
COc1cccc(NC(=O)N[C@@H]2C=C[C@H](CC(=O)Nc3ccc(-c4ccccc4)cc3)O[C@H]2CO)c1	.	.	.	.	1
COc1ccccc1N1CCN(c2ccnc3cc(Cl)ccc23)CC1	8	19	-5	54*	1
COc1ccc(Nc2cc(C)nc(NCc3ccccc3)n2)cc1	71*	8	0	16	2
C[C@@H]1CCCCO[C@@H](CN(C)S(=O)(=O)c2ccc(Cl)cc2)[C@H](C)CN([C@H](C)CO)C(=O)c2cc(NC(=O)Nc3ccc(C(F)(F)F)cc3)ccc2O1	25[16.7 µM]	70*	.	-1	3
Oc1c(I)cc(Cl)c2cccnc12	5	79*	-2	16	-18
NC(=O)c1ccc(=O)n(C2OC(CO)C(O)C2O)c1 (centres undefined)	-130	-11	0	3	-5
C[C@@H]1CN([C@@H](C)CO)C(=O)c2cc(NC(=O)Nc3ccccc3)ccc2O[C@@H]1CN(C)Cc1ccc(C(F)(F)F)cc1	-5[16.7 µM]	.	.	1	-1
COCCn1c(C)cc(C2=NNC(=NC3CC3)SC2)c1C	57*	102*	-16	90*	-4
O=C(C[C@H]1CC[C@H]2[C@@H](COC[C@H](O)CN2C(=O)Nc2ccc(C(F)(F)F)cc2)O1)NC1Cc2ccccc2C1	12[16.7 µM]	74*	.	10	1
O=C(CN1CCN(c2cccc(Cl)c2)CC1)Nc1ccc([N+](=O)[O-])cc1C(=O)Nc1ccccc1F	93*	27	4	13	-2
O=C(C[C@H]1C[C@H]2c3cc(NC(=O)NC4CCCCC4)ccc3O[C@H]2[C@@H](CO)O1)NCCc1ccccc1	.	8	.	2	0
CCCNC(=O)N1[C@H](C#N)[C@@H](c2ccccc2-c2ccccc2F)[C@@H]1CO	.	.	.	2	2
C[C@H]1CN([C@@H](C)CO)C(=O)c2cc(C#CCC3CCCC3)cnc2O[C@@H]1CN(C)S(=O)(=O)c1cccs1	18[16.7 µM]	67*	.	6	-1
COc1ccc(NC(=S)Nc2cccc3cnccc23)cc1	-58	6	2	.	.
O=C(O)c1ccccc1NC(c1ccccc1)c1ccc2cccnc2c1O (centres undefined)	.	71*	-1	27	-1
COc1ccccc1-c1cn(CC[C@H]2CC[C@H](NC(=O)c3cnccn3)[C@@H](CO)O2)nn1	.	.	.	.	-5
O=C(C[C@@H]1C[C@H]2c3cc(NC(=O)Nc4ccc(F)cc4)ccc3O[C@H]2[C@@H](CO)O1)NCC1CC1	.	2	.	-5	-1
Cc1nc2c(OCc3ccc(C(F)(F)F)cc3)cccn2c1N(C)C(=O)CCC1CCCC1	61*	23	-3	15	0
COc1nc(-c2ccccc2Cl)ccc1C#N	56*	.	6	.	.
Clc1ccc(N(CC2CO2)CC2CO2)cc1 (centres undefined)	14	28	0	0	8.1*
SMILES	Env fusion inh	PAX8 reporter	GAA850 FXN act	EWS-Fli inh	CFTR F508del cor
COc1ccccc1CNC(=O)c1ccc2nc3[nH]c4ccccc4c3nc2c1	.	162*	-2	-23	-4
Cc1cc(C(=O)Nc2cccc3c2O[C@@H](CN(C)S(=O)(=O)c2cccs2)[C@@H](C)CN([C@H](C)CO)C3=O)n(C)n1	.	.	.	14	-2
CCCNC(=O)C[C@H]1CC[C@@H]2[C@H](COC[C@@H](O)CN2Cc2ccc(Cl)c(Cl)c2)O1	.	-4	.	-8	1
COc1ccccc1N1CCN(C(=O)c2ccc(-c3ccc(Cl)cc3)o2)CC1	-26	24	-4	49	9.4*
COc1ccc(C)cc1NC(=O)C(OC(=O)c1ccc(Cl)c(S(=O)(=O)N(C)c2ccccc2)c1)c1ccccc1 (centres undefined)	36	22	1	-3	9.2*
CC1CC(C)CN(S(=O)(=O)N2CCCC(C(=O)NCc3ccccc3Cl)C2)C1 (centres undefined)	19	19	3	1	0
CCOc1ccc(NC(=O)c2ccccn2)cc1	12	65*	-9	78*	-1
O=C(C[C@H]1C=C[C@@H](NS(=O)(=O)c2ccccc2)[C@H](CO)O1)NCc1ccc(Cl)c(Cl)c1	-6[16.7 µM]	17	.	-3	1
Cc1ccc(C(=O)NCC(=O)Nc2ccc3c(c2)CCC3)cc1	-12	.	4	-43	1
CC1(C)CC(N2CCCC2)=CC(=[N+]2CCCCCC2)C1	34	79*	-2	3	2
CCc1nc2ccccc2c(C(=O)OCC(=O)N2CC(C)OC(C)C2)c1C (centres undefined)	64*	11	1	-10	2
C[C@H]1CN([C@@H](C)CO)C(=O)Cc2cc(NC(=O)CCN3CCOCC3)ccc2O[C@H]1CN(C)S(=O)(=O)c1cccs1	-1[16.7 µM]	15	.	3	-1
COc1ccccc1-c1csc2ncnc(Sc3nnnn3C)c12	44	18	1	10	-6
CO[C@@H]1CN(C)C(=O)c2ccc(NC(=O)C3CCOCC3)cc2OC[C@H](C)N(C(C)=O)C[C@@H]1C	.	1	.	-1	-2
COc1ccccc1-c1ccc2c(c1)O[C@H](CN(C)CC1CC1)[C@H](C)CN([C@H](C)CO)S2(=O)=O	16[16.7 µM]	.	.	-12	-2
Cc1ccccc1-c1ccc([C@H]2[C@@H](CO)N3CCCCN(Cc4cccnc4)C[C@H]23)cc1	.	4	.	13	-5
Cc1ccc(N(CC(=O)NCCc2ccc(F)cc2)S(=O)(=O)c2ccc(Cl)c([N+](=O)[O-])c2)c(C)c1	3	78*	-1	5	.
